This passage reports growth results from PubChem BioAssay (NCI).

Each structure is given as a SMILES string. The panel holds about 83,000 compounds, 20% with a hit somewhere; the sample as a whole holds those more often.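 Single-dose data. Exposure time 48 hours. Values below 10 considered active.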 Values without a mark were called inactive. Calls of active or inactive are those of the source.

The subject of this assay is SN12C renal. Put plainly: NCI-60 one-dose screen, 48 h (100 = growth as untreated, 0 = no growth, -100 = all killed). As to conditions: 10 µM unless noted. The method, then:
Growth inhibition of the SN12C human tumor cell line is measured as a screen for anti-cancer activity. Cells are grown in 96 well plates and exposed to the test compound for 48 hours. Compounds are tested at a single concentration, which is 10^-5 M for most compounds. The reported endpoint is percent growth (GI% or GIPRCNT), where numbers from 0 - 100% represent growth inhibition, and numbers from -100% - 0 represent cell death. For example, a value of 40 represents 60% growth inhibition. A value of 0 means no net growth occurred over the course of the experiment. A value of -40 indicates 40% of cells at the beginning of the experiment died by the end of the experiment. A value of -100 means all cells are dead at the end of the experiment.
NCI-60 Human Tumor Cell Lines Screen was performed using the standard one-dose NCI protocol, which is described in more detail at https://dtp.cancer.gov/discovery_development/nci-60/default.htm.
Compounds with GIPRCNT values below 10 were considered active. Activity score was based on GIPRCNT using the following formula: […]
Score is 0 for GIPRCNT values of 100 or above, 50 for GIPRCNT values of 0, and 100 for GIPRCNT values of -100.
For the molecule `COc1ccc(-c2nc(N/N=C/c3ccco3)nc(N3CCOCC3)c2C#N)cc1`, the growth is 80.2%.
Under `CCOC(=O)C1CC(=O)c2cc(OC)c(OC)cc2C1` (stereo not given) stands 100%.
In the case of `Fc1ccc(C2CC(c3cccc(Nc4ccncc4)c3)=NN2c2ccccc2)cc1` (stereo not given), the growth is 75.8%.
Under `C#CCn1cc(C=C2C(=O)NC(=S)NC2=O)c2cc(Cl)ccc21` stands -34.9% (active); under `C#CCNC(=O)[C@H](Cc1ccccc1)NC(=O)[C@]12CC[C@@H](C(=C)C)[C@@H]1[C@H]1CC[C@@H]3[C@@]4(C)Cc5c([nH]c6ccccc56)C(C)(C)[C@@H]4CC[C@@]3(C)[C@]1(C)CC2`, 93.6%.
Next, `Cc1ccc(Nc2cc(=S)nc(N)[nH]2)cc1C`: 92.4%.
Next, `CC(C)(C)OC(=O)N1C/C(=C\c2ccoc2)C(=O)/C(=C/c2ccoc2)C1`: 97.8%; `O=C1Nc2c(ccc(Cl)c2Cl)/C1=C/c1ccc([N+](=O)[O-])cc1`: 126%.
As to `CCCCCCOc1ccc(C(=N)N(CCCC)CCCC)c2ccccc12`, the growth is -86.5% (active).
On to `COc1cc2nc(Cc3ccc(C)cc3)[nH]c(=O)c2cc1OC`, for which the growth was 99.6%.
Next, `Cc1[nH]c(C(=O)Nc2ccccc2OCc2cccc(C(=O)NCCN)c2)c(Cl)c1Cl`: 58%; `Nc1nnc(C(=O)c2cnc3n(c2=O)CCCCC3)s1`: 95.1%.
Consider `COc1ccc(Nc2nc(N)nc3c2CCc2occc2-3)cc1`, for which the growth is 99.5%.
Under `Cc1ccc(C(c2c(O)c3cc(Br)ccc3[nH]c2=O)c2c(O)c3cc(Br)ccc3[nH]c2=O)cc1` stands 94.5%; under `COc1cc(/C=C2\C(=O)N(Cc3ccc(Cl)cc3)c3ccccc32)cc(OC)c1OC`, 24.9%.
Under `COc1ccc(-c2nc(N/N=C/c3cccc(Br)c3)nc(N3CCOCC3)c2C#N)cc1` stands 89.4%; under `CCOC(=O)c1c(SC)nn(-c2cc(=O)[nH]c3ccc(Br)cc23)c1N`, 108%.
Consider `COc1cc2nc(-c3ccc(C(F)(F)F)cc3)cc(OCCN3CCC(O)CC3)c2cc1OC`, for which the growth is 57.5%.
Under `CC(C)(C)OC(=O)N1CCN(c2ccc(N)cc2)C(=O)C1` stands 96.2%; under `CC(C)CCSc1nc(NNC(N)=O)c(C#N)c(-c2ccccc2)n1`, 95%.
Under `C=C(C)[C@H]1CC/C(C)=C/CC[C@]2(C)O[C@H]2CC/C(COC(=O)[C@@H](OC(C)=O)[C@H](NC(=O)c2ccccc2)c2ccccc2)=C\[C@@H]1O` stands 93.8%; under `CC(=O)OC1CCC2(C)C(CCC3C4CC=C(C(C)=O)C4(C)OC(=O)CC32)C1` (stereo not given), 57.8%; under `C=C1C(=O)O[C@H]2[C@H]1CC/C(COC(=O)/C=C/c1c[nH]c3ccccc13)=C\CC[C@@]1(C)O[C@@H]21`, -54% (active).
Next, `COc1ccc(C2CC(c3cccc(Nc4ccncc4)c3)=NN2c2ccccc2)cc1` (stereo not given): 80.6%.
For `CC(C)[N+](C)(CCOC(COc1ccccc1)COc1ccccc1)C(C)C`, the growth was 64.8%.
Next, `Brc1ccc(C2CC(c3cccc(Nc4ccncc4)c3)=NN2c2ccccc2)cc1` (stereo not given): 81.2%; `CCCCCN1C=C/C(=C\C(=O)N(C)c2cccc3ccccc23)c2ccccc21`: 100%.
Regarding `CCN(CC)CCCC(C)Nc1c2c(nc3ccc(OC)cc13)CCCC2` (stereo not given), the growth was 84.4%.
As for `Nc1c(Cl)cc([N+](=O)[O-])cc1Br`, the growth is 97%.
Next, `CC(C)NC(=O)N1C(=O)CCC1NNC(=O)c1ccc([N+](=O)[O-])cc1` (stereo not given): 102%.
On to `O=C1NC(=S)NC(=O)C1=Cc1cccc(C=C2C(=O)NC(=S)NC2=O)c1`, for which the growth is 95.3%.
For the molecule `Nc1cc(N)c2cccnc2c1O`, the growth is 55.5%.
For `O=S(=O)(NCCCNc1nccc(-c2c(-c3ccccc3)nc3occn23)n1)c1ccc(Cl)cc1`, the growth was 68.2%.
Next, `O=C1CCCCCCCCC(O)C(O)CCCC(c2cccs2)O1` (stereo not given): 106%; `Clc1ccc(C2CC(c3cccc(Nc4ccncc4)c3)=NN2c2ccc(Cl)cc2)cc1` (stereo not given): 39.6%; `FC(F)(F)c1cccc(Oc2ccc(Nc3ncnc4ccc(OCCCN5CCOCC5)cc34)cc2Cl)c1`: 39.6%.
For `CC(N)C(=O)NNc1n[nH]c(=S)n1N` (stereo not given), the growth was 102%.
Take `O=C(Nc1nc2ccc(S(=O)(=O)Nc3ccc(C4(C(F)(F)F)CC4)cc3)cc2[nH]1)c1cnccn1`: the growth was 44.9%.
For `CC[N+](CC)(CCCC(C)[N+]1(Cc2ccccc2)C(C)=CC=C1C)Cc1ccccc1` (stereo not given), the growth was 85.1%.
Next, `CCCCc1ccc(Nc2nnc(SCC(=O)NC(=O)NCC)s2)cc1`: 97%.
